This passage reports outcome results from PubChem BioAssay AID2284359 (EPA ToxCast).

Inconclusive results are not listed. Activity calls are given as the source filed them. How the source made its calls: active means hit-call score of the fitted dose curve at least 0.9, where 1 is the maximum; inconclusive means response in the unintended direction; inactive means score below 0.9.

This test can be described thus: ATG_M_06_EcoTox2: Attagene TRANS-FACTORIAL EcoTox-2 HepG2 Assay for M06 Transcription Factor (Internal Marker). The procedure:
ATG_EcoTox2 is a cell-based, multiplexed assay created by modifying the existing Attagene TRANS-FACTORIAL system to include a panel of nuclear receptors from some or all the following species: human (Homo sapiens), african clawed frog (Xenopus laevis), rainbow trout (Oncorhynchus mykiss), japanese medaka (Oryzias latipes), and zebrafish (Danio rerio). The ECOTOX2-FACTORIAL format uses HepG2, a human liver cell line, with measurements taken at 24 hours after chemical dosing in a 24-well plate. ATG_M_06_EcoTox2 is one of 29 assay components calculated in the ATG_EcoTox2 assay. It is designed to make measurements of mRNA induction, a form of inducible reporter, as detected with fluorescence intensity signals by Reverse transcription polymerase chain reaction (RT-PCR) and Capillary electrophoresis technology.The assay endpoint ATG_M_06_EcoTox2 was analyzed in the positive analysis fitting direction relative to DMSO as the negative control and baseline of activity. Using a type of inducible reporter, measures of mRNA for gain-of-signal activity can be used to understand the background control at the transcription factor-level as they relate to the gene. Furthermore, this assay endpoint can be referred to as a secondary readout, because this assay has produced multiple assay endpoints where this one serves a background control function. To generalize the intended target to other relatable targets, this assay endpoint is annotated to the background measurement intended target family, where the subfamily is internal marker.
Human liver HepG2 cells are transiently transfected with multiple reporter transcription units (MRTUs) in 6-well plates using FuGene 6 reagent (Roche; 3 ml FuGene/1 mg DNA). The MRTU constructs are regulated by a cis-regulating element (promoter). Each RTU expresses a GAL4-UAS that regulates the transcription of a nearby target reporter gene sequence. A major difference between the CIS and TRANS system is that in CIS activities of endogenous TFs are measured, whereas the TRANS assay evaluates changes in activities of exogenous, chimeric NR-Gal4 proteins. […] At the end of 24 hour incubation, total RNA was isolated using TriZol reagent (Invitrogen). The isolated RNA is then reverse-transcribed using oligo(dT) primer and Mo-MLV reverse transcriptase (Invitrogen) with DNAse I (Ambion) treatment for 30 min. The one-tenth of the produced cDNA was amplified by PCR using Taq DNA polymerase (Invitrogen) and two reporter sequence-specific primers. The PCR products were fluorescently labeled by primer extension with 6-arboxyfluorescein (6-FAM) 5'-labeled reporter sequence-specific primer (2 min at 95 C, 20 s at 68 C and 10 min at 72 C) and these products were digested with 5U of HpaI (New England Biolabs) for 2h at 37 C. The fragments were purified using Qiaquick PCR columns (Qiagen), analyzed on an ABI 3130xL genetic analyzer (Applied Biosystems) with peak positions identified by using a set of X-rhodamine (ROX)-labeled MapMarker1000 molecular weight standards (BioVentures). The raw capillary electrophoresis data was processed using Attagraph software (Attagene).
On to `CC(C)(Oc1ccc(Cl)cc1)C(=O)O`, for which the result was inactive. `C=C(c1ccc(C(=O)O)cc1)c1cc2c(cc1C)C(C)(C)CCC2(C)C`: the outcome was inactive. As for `CN(CCOc1ccc(CC2SC(=O)NC2=O)cc1)c1ccccn1` (stereo unspecified), the entry is “inactive”; as for `CC(c1cc2ccccc2s1)N(O)C(N)=O` (stereo unspecified), “inactive”; as for `CC(C)(Oc1ccc(CCNC(=O)c2ccc(Cl)cc2)cc1)C(=O)O`, “inactive”.

`CC(C)OC(=O)C(C)(C)Oc1ccc(C(=O)c2ccc(Cl)cc2)cc1`: the call was inactive. The entry for `Cc1cccc(Nc2cc(Cl)nc(SCC(=O)O)n2)c1C` is “inactive”. As for `Cc1c(C)c2c(c(C)c1O)CCC(C)(COc1ccc(CC3SC(=O)NC3=O)cc1)O2` (stereo unspecified), the entry is “inactive”; as for `C[C@]12C=CC(=O)C=C1CC[C@@H]1[C@@H]2C(=O)C[C@@]2(C)[C@H]1CC[C@]2(O)C(=O)CO`, “inactive”; as for `Cc1nc(-c2ccc(C(F)(F)F)cc2)sc1C(=O)NCc1ccc(OC(C)(C)C(=O)O)cc1`, “inactive”. `CC(C)(Oc1ccc(C2CC2(Cl)Cl)cc1)C(=O)O` (stereo unspecified): the outcome was inactive.
